FLuc inh: blocks Photinus pyralis firefly luciferase activity. purified firefly luciferase, luminescence, 8 min. AID 411. 2.2% of 72,000 active. Potency, µM (series often up to 57.1 µM), hits mostly inhibitors. P08659; also: nearly all actives have a fitted effect of over 40% in size
Target sequence (P08659 whole entry, looked up): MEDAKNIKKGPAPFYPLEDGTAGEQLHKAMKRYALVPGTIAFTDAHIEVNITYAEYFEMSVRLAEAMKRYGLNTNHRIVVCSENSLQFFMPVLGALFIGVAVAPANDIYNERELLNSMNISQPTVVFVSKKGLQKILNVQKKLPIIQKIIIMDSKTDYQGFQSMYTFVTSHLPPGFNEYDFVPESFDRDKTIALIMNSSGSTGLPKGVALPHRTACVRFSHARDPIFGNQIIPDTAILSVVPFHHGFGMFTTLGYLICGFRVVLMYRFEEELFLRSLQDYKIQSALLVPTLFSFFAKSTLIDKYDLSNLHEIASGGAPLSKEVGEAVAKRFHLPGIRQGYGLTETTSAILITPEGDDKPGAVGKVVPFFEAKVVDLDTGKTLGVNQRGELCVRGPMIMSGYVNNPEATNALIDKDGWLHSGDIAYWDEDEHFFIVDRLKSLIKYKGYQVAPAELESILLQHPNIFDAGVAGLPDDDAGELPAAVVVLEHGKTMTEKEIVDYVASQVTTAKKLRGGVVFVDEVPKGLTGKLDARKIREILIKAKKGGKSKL
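Substrate buffer containing 10 uM ATP (pH 7.2 imidazole, Mg2+, KCl, detergent, BSA) is dispensed, compound pinned in, then luciferase/luciferin detector mix added. After 8 min at ambient temperature, light output is measured.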
p53ts 32C kill: cytotoxicity in p53ts cells at permissive temperature. H1299-p53A138V at 32C, ATP luminescence viability, 24 h. Potency, µM (highest dose often 46.1 µM), most hits filed as cytotoxic. 0.93% of 130,000 active. AID 924; also: nearly all actives have a fitted effect of over 55% in size
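Cells: H1299 p53ts (A138V), 600/well, pre-incubated 16–30 h at 37C. Cpd up to 46 uM, 24 h, 32C. Readout: ATPlite luminescence, 20 min RT. Normalization: DMSO vs tamoxifen 100 uM. AC50 by Hill equation.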
p53ts 39C tox: p53ts cell cytotoxicity, nonpermissive temperature | 1.5% of 130,000 active | AID 902 | Potency, µM (series often up to 46.1 µM), actives largely listed as cytotoxic | H1299-p53A138V viability at 39C, ATP luminescence, 24 h; also: nearly all actives have a fitted effect of over 55% in size
Each line names hits and unclear results; the compound was inactive in the other large screens. This is a sample that favours compounds with a hit; in the whole collection about 2.6% have one here. Calls follow the shape of the dose curve; as a rule, active = well fitted curve in the direction sought with a large enough effect; inconclusive = small, poorly fitted or top-dose-only effect, or another doubt; inactive = no such curve, though single readings can be large; an effect the other way counts as inactive or inconclusive.

COCCc1nn2c(=O)cc(COC(=O)c3ccc4c(c3)OCO4)nc2s1	none (no result: FLuc inh)
CCOC(=O)c1oc2ccc(S(=O)(=O)n3nc(-c4cc(OC)cc(OC)c4)cc3N)cc2c1C	none (no result: FLuc inh)
CC(C)(C)NC[C@@H](O)COc1nsnc1N1CCOCC1	none (no result: FLuc inh)
CCOC(=O)c1ccccc1NC(=O)CSc1ncc2c(n1)-c1ccccc1N(CC)S2(=O)=O	none (no result: FLuc inh)
COC(=O)c1ccc(CC(=O)c2ccc(O)cc2O)o1	none (no result: FLuc inh)
Cc1ccc(Cc2c(C)nc3nc(SCC(=O)NC4CCC(C)CC4)nn3c2C)cc1 (centres undefined)	p53ts 39C tox 20µM (no result: FLuc inh)
CCCC(=O)Nc1ccc(NC(=O)c2ccccc2Cl)nc1	none
O=C1C(C=NCCN2CCOCC2)=C(O)c2ccccc21	FLuc inh 12.6µM
COc1ccc(-n2c(=O)c3c(c4cc(OC)ccc4n3C)n(CC(=O)N3CCCC3)c2=O)cc1	none (no result: FLuc inh)
CC(=O)c1cccc(NC(=O)Oc2ccccc2)c1	none (no result: FLuc inh)
CC1(C)C(=O)NC2=C1C(=O)C(=O)c1ccccc12	p53ts 32C kill 1.3µM, p53ts 39C tox 1µM
O=C(NCCCCN1CCCC1)c1ccc(-n2c(=O)c(=O)[nH]c3ccccc32)cc1	none (no result: FLuc inh)
CCOc1ccc(-c2cc(C(=O)NCc3ccc(OCC)c(OC)c3)[nH]n2)cc1	none (no result: FLuc inh)
Cc1ccc(-c2noc(-c3nnn(CC(=O)Nc4cccc(C(F)(F)F)c4)c3N)n2)cc1	p53ts 39C tox inconclusive (no result: FLuc inh)
CC(C)c1cc(C(=O)Nc2cccc(Cl)c2)no1	FLuc inh 13µM, p53ts 32C kill inconclusive
CCOc1ccc2nc(NC(=O)C(CC)Sc3nc(C)cc(=O)[nH]3)sc2c1 (centres undefined)	FLuc inh inconclusive, p53ts 39C tox inconclusive
Fc1ccc(C(NCCc2ccc(Cl)cc2)c2nnc(-c3ccccc3Cl)o2)cc1 (centres undefined)	none (no result: FLuc inh)
O=C1NC2(CCCC2)N=C1c1ccc(Cl)cc1	none
CCOC(=O)c1ccc(OCC(=O)c2ccc(O)cc2O)cc1	p53ts 32C kill 13µM, p53ts 39C tox 13µM
Cc1ccc(Nc2c3c(nc4nncn24)CCC3)c(C)c1	none (no result: FLuc inh)
O=C(Nc1ccc(NC(=O)C2CCCCC2)cn1)c1ccco1	FLuc inh 5.01µM, p53ts 32C kill 3.98µM, p53ts 39C tox 5.01µM
CCCCc1nc2ccccc2n1CC(=O)N(COCC)c1c(C)cccc1CC	none (no result: FLuc inh)
COc1cccc(-n2c(=O)c3sc4ccccc4c3n(CC(=O)Nc3ccccc3C)c2=O)c1	none (no result: FLuc inh)
CCN(Cc1ccccc1)Cc1c(O)ccc2oc(C)c(C(=O)Nc3ccccc3C)c12	none (no result: FLuc inh)
COc1ccc(NC(=O)c2sc3nc4c(cc3c2N)CN(C(C)C)CC4)c(OC)c1	none (no result: FLuc inh)
O=C(CSc1nnc(-c2ccccc2F)o1)Nc1ccccc1Cl	p53ts 32C kill inconclusive, p53ts 39C tox 13µM (no result: FLuc inh)
CC(C)(C)OC(=O)C1C(=O)CC(C)(O)C(C(=O)OC(C)(C)C)C1c1ccco1 (centres undefined)	none (no result: FLuc inh)
O=C(Nc1ccc(OCc2cc(=O)n3ccccc3n2)cc1)c1ccccc1Cl	none (no result: FLuc inh)
Cc1ccc(-c2nc3ccccc3[nH]2)s1	FLuc inh 5µM, p53ts 32C kill 13µM, p53ts 39C tox 13µM
CCOC(=O)c1ccc(N2C(=O)c3n[nH]c(C)c3C2c2ccc(CC)cc2)cc1 (centres undefined)	none (no result: FLuc inh)
CCn1c(C(=O)N2CCC(C(=O)N3CCN(c4cccc(C)c4C)CC3)CC2)cc2sccc21	none (no result: FLuc inh)
Cc1sc2ncn(CC(=O)N3CCN(c4ccccc4)CC3)c(=O)c2c1S(=O)(=O)N1CCC(C)CC1	none (no result: FLuc inh)
Cc1ccc(CNS(=O)(=O)c2ccc3[nH]c4c(c3c2)CCCCC4)cc1	p53ts 39C tox 20µM (no result: FLuc inh)
O=c1c2c(nc3cc(-c4ccc(F)cc4)[nH]n13)CCCC2	FLuc inh 7.9µM, p53ts 32C kill 13µM, p53ts 39C tox 10µM
Cc1ccsc1C(=O)Nc1ccc2c(c1)OCCO2	p53ts 39C tox 14µM (no result: FLuc inh, p53ts 32C kill)
COc1ccc(C(=O)NCC(c2ccc3c(c2)OCO3)N2CCN(c3ccccc3F)CC2)cc1 (centres undefined)	none (no result: FLuc inh)
O=C(NCCCCNC(=O)c1ccc(Cl)s1)c1ccc(Cl)s1	none (no result: FLuc inh)
Cc1ccc(CSC2=Nc3ccccc3C3=NC(CCC(=O)NCc4cccs4)C(=O)N23)c(C)c1 (centres undefined)	none (no result: FLuc inh)
COc1ccc(-c2cc(C(=O)N/N=C\c3cc(OC)c(OC)c(OC)c3)[nH]n2)cc1	none (no result: FLuc inh)
COCCn1c(C)cc(O)c(C(c2ccccc2OC)N2CCN(c3ccccc3)CC2)c1=O (centres undefined)	none (no result: FLuc inh)
Cc1ccc(C(=O)Cn2c3c(sc2=N)CCCC3)cc1	p53ts 32C kill 2µM, p53ts 39C tox 1.58µM
CCOc1ccc(/C=C/c2nc3ccccc3n2S(=O)(=O)c2ccc(Br)cc2)cc1	p53ts 32C kill 7.9µM, p53ts 39C tox 7.9µM (no result: FLuc inh)
O=C(C1CCN(S(=O)(=O)Cc2ccccc2)CC1)N1CCN(c2ccccc2F)CC1	none (no result: FLuc inh)
CCCCC(=O)NCCc1c(Cc2ccccc2)[nH]c2ccccc12	none

Screens: PubChem BioAssay, National Center for Advancing Translational Sciences (NCATS)
